Data published in PubChem BioAssay (NCATS).
Active and inactive are the calls of the source. Where a call stands in place of a potency, no number is given. Calls come from the whole dose curve; as a rule, active = well fitted inhibition curve with a large enough effect; inconclusive = small, poorly fitted or top-dose-only effect; inactive = no such curve, though single readings can be large or run the other way.

Assay: qHTS assay for measurement of the activity of small molecule inhibitors on Zika virus induced Caspase-3 activity in human astrocytoma cells (AID 1224859)
Conditions: SNB-19 ZIKV-induced caspase-3/7, luminescence, 6 h; series mostly up to 45.7 µM
Source text: National Center for Advancing Translational Sciences [NCATS]
Johns Hopkins University School of Medicine
Increase in the Caspase-3 activity indicates an activation of apoptosis cell death pathway caused by Zika virus infection in certain types of neuronal cells including human neural progenitor cells (hNPCs), astrocytes, and astrocytoma cell line (SNB-19). This cell-based caspase-3 activity assay measures the increased caspase-3 activity in the astrocytoma cell line (SNB-19) after a 6-hour Zika virus infection with a luminescence readout. A decrease in the luminescence signal in this assay by small molecule treatment indicates an inhibitory effect of that small molecule on the Zika virus induced caspase-3 activity that may correlate with its effect on reduction of Zika virus caused cell death.
The medium for SNB-19 cells is composed of RPMI 1640 (ATCC, Cat.# 30-2001), 10% fetal bovine serum (FBS) (GE healthcare Life Sciences, Cat.# SH30071.03), and 1% Pen/Strep (Gibco, Cat.# 15140-122). A Caspase-Glo 3/7 assay kit (catalog number G8092; Promega, Madison, WI) was used to detect caspase-3 activity induced by Zika virus infection in human cells. The reagent mixture was reconstituted as described in the protocol from the manufacturer. Polystyrene tissue culture treated and PDL coated white plates were obtained from Greiner Bio-One (Monroe, NC). Cells were seeded in 384- or 1536-well assay plates and cultured at 37 C with 5% CO2 for 16 to 20 hours. The typical cell seeding density in the 1536-well plate assay is 250 cells/well in 3ul medium for SNB-19 cells in tissue culture treated plates. Compounds were added to cells and incubated for one hour before addition of ZIKV solution to cells (2 FFU/cell). After incubation at 37 C with 5% CO2 for 6 hours, the reagent mixture of Caspase-Glo 3/7 assay kit was added to each well, followed by incubation at room temperature for 30 minutes. The luminescence intensity of the assay plates was measured using a ViewLux plate reader (PerkinElmer). Data were normalized by using the cell-containing wells without ZIKV as a negative control (0% induction of caspase 3/7 activity) and wells containing ZIKV infected cells (Caspase-3 activity induced) as a positive control (100% induction of caspase 3 activity). The percentage inhibitions of the increased Caspase-3 activity by small molecule inhibitors were then calculated.

SMILES	Potency
O=C(O)CCNc1cc(N2CCc3ccccc3CC2)nc(-c2ccccn2)n1	inactive
O=c1[nH]c(=O)n([C@H]2C[C@@H](O)[C@@H](CO)O2)cc1I	inactive
NC(=O)c1noc([C@H](CCCC2CCCCC2)CC(=O)NO)n1	inactive
CCCCC(C=O)NC(=O)C(CC(C)C)NC(=O)OCc1ccccc1 (stereo not given)	inactive
CN1c2ccccc2C(=O)N2CCc3c([nH]c4ccccc34)C21 (stereo not given)	inactive
N#CC(=C1Nc2ccccc2S1)c1ccnc(OCc2ccc(CN3CCOCC3)cc2)n1	inactive
COc1c(C)c2c(c(O)c1CC=C(C)CCC(=O)OCCN1CCOCC1)C(=O)OC2	inactive
FC(F)(F)c1ccc(C=Cc2nc(COc3ccc(CCCCn4ccnn4)cc3)co2)cc1	inactive
COC(=O)Nc1ccc(-c2nc(N3CCOCC3)c3cnn(C4CCN(C(=O)OC)CC4)c3n2)cc1	inactive
CN1CCc2c(n(Cc3ccc(C(=O)NO)cc3)c3ccccc23)C1	inactive
CN(C)CCCNC(=O)c1ccc(-c2cc(O)c3ncccc3c2)cc1	inactive
O=C(O)CCC=CCC[C@@H]1[C@H](N2CCCCC2)[C@@H](O)C[C@@H]1OCc1ccc(-c2ccccc2)cc1	inactive
C[C@@H](NC(=O)c1ncnc(N)c1Cl)c1ncc(C(=O)Nc2cc(C(F)(F)F)c(Cl)cn2)s1	inactive
CC[C@H](C)C(=O)O[C@H]1C[C@H](O)C=C2C=C[C@H](C)[C@H](CC[C@@H](O)C[C@@H](O)CC(=O)O)[C@H]21	inactive
NC(=O)c1ccc(N(C(N)=O)c2c(F)cccc2F)nc1-c1ccc(F)cc1F	inactive
c1cc(OCCN2CCCCC2)cc(-c2n[nH]c3ccc(-c4ncn[nH]4)cc23)c1	inactive
CCN1CCC(n2cc(CNc3cc(Cl)c4ncc(C#N)c(Nc5ccc(F)c(Cl)c5)c4c3)nn2)CC1	inactive
Cn1cc(-c2ccc3nnc(Sc4ccc5ncccc5c4)n3n2)cn1	inactive
C[C@H](c1ccc(F)cc1CCCC(=O)O)N(c1cc(F)ccc1F)S(=O)(=O)c1ccc(Cl)cc1	inactive
C=C[C@@H]1CN2CCC1C[C@@H]2C(O)c1ccnc2ccc(OC)cc12 (stereo not given in full)	inactive

SMILES	Potency
CCCCCCOC(=O)N=C(N)c1ccc(NCc2nc3cc(C(=O)N(CCC(=O)OCC)c4ccccn4)ccc3n2C)cc1	inactive
C[C@@H]1[C@H](C)CC[C@]2(C(=O)O)CC[C@]3(C)C(=CC[C@@H]4[C@@]5(C)CC[C@H](O)C(C)(C)[C@H]5CC[C@]43C)[C@@H]12	inactive
COc1ccc(-c2cc(=O)c3c(O)cc(O[C@@H]4O[C@H](CO[C@@H]5O[C@@H](C)[C@H](O)[C@@H](O)[C@@H]5O)[C@@H](O)[C@H](O)[C@@H]4O)cc3o2)cc1O	inactive
Cn1c(=O)c(Oc2ccc(F)cc2F)cc2cnc(NC3CCOCC3)nc21	inactive
C[C@@]1(c2cc(-c3cncnc3)c(F)cc2F)CCSC(N)=N1	inactive
CCOc1ccccc1N=Nc1c(C)[nH]n(-c2nc(-c3ccccc3)cs2)c1=O	inactive
Cc1ccc(NC(=O)c2ccc(CN3CCN(C)CC3)cc2)cc1Nc1nc(-c2cccnc2)cs1	inactive
CCNC(=O)CCCC=CC[C@@H]1[C@H](C=CC(O)CCc2ccccc2)[C@@H](O)C[C@@H]1O (stereo not given in full)	inactive
CC[C@]1(O)C[C@H]2CN(CCC3=c4ccccc4=N[C]3[C@@](C(=O)OC)(c3cc4c(cc3OC)N(C)[C@H]3[C@@](O)(C(N)=O)[C@H](O)[C@]5(CC)C=CCN6CC[C@]43[C@@H]65)C2)C1	inactive
COc1ccnc(CS(=O)c2nc3ccc(OC(F)F)cc3[nH]2)c1OC (stereo not given)	inactive
COc1cc(Nc2nc3ccccc3nc2NS(=O)(=O)c2ccc(NC(=O)c3ccc(C)c(OC)c3)cc2)cc(OC)c1	inactive
CNC(=O)c1ccc2c(C(=Nc3cccc(CN(C)C)c3)c3ccccc3)c(O)[nH]c2c1	inactive
CCCCCOC(=O)Nc1nc(=O)n([C@@H]2O[C@H](C)[C@@H](O)C2O)cc1F (stereo not given in full)	inactive
CN(C(Cc1ccc(OS(=O)(=O)c2cccc3cnccc23)cc1)C(=O)N1CCN(c2ccccc2)CC1)S(=O)(=O)c1cccc2cnccc12 (stereo not given)	inactive
C[C@@H]1C[C@H]2[C@@H]3CCC4=CC(=O)C=C[C@]4(C)[C@@]3(F)[C@@H](O)C[C@]2(C)[C@@]1(O)C(=O)CO	inactive
Cc1ccc(C(=O)N(CCCN)[C@@H](c2nc3cc(Cl)ccc3c(=O)n2Cc2ccccc2)C(C)C)cc1	inactive
CCCCn1c(=O)n(Cc2ccccc2F)c(=O)c2[nH]c(Cc3ccc(NC(C)=O)cc3)nc21	inactive
CCCCC[C@H](O)C=C[C@H]1[C@H](O)CC(=O)[C@H]1CC=CCCCC(=O)O	inactive
N#Cc1c(N(CC(=O)O)CC(=O)O)sc(C(=O)O)c1CC(=O)O	inactive
C=C1[C@H](n2cnc3c(=O)[nH]c(N)nc32)C[C@H](O)[C@H]1CO	inactive
